By inhibition is commonly meant the change of the read-out against control, counted positive when it falls.

Each structure is given as a SMILES string.

One assay deals with Tyrosine-protein kinase SYK (Homo sapiens) (UniProt P43405). Conditions: at 1 µM.
Consider `c1ccc(Oc2ccc(Nc3ncc(-c4ccccc4)o3)cc2)cc1`, for which the inhibition came to 2.28%.
On the same count and under the same terms, the value for `COc1cc(Nc2ncc3c(C)nc(-c4cccc(C(F)(F)F)c4)n3n2)cc(OC)c1OC` was -2.22%; that for `COc1cc2ncn(-c3cc(OCc4ccccc4C(F)(F)F)c(C(C)=O)s3)c2cc1OC` was -5.75%; that for `CCc1nccc2c1nc(-c1nonc1N)n2CC` was 10.7%.
In the case of `Cc1ccc(NC(=O)c2ccoc2)cc1-c1ccc(C(=O)NCC2CC2)cc1`, the inhibition was -2.99%.
The same measure, in the same setting: the value for `NC(=O)c1ccc(Oc2nccc(-c3c(-c4ccc(F)cc4)ncn3C3CCNCC3)n2)cc1` was 2.71%.
For `FC(F)(F)c1cccc(Nc2nccc(-c3cnn4nc(-c5ccccc5)ccc34)n2)c1`, the inhibition was -6.97%.
Still for that read-out and setting: the figure for `O=C(Nc1n[nH]c2cc(-c3ccccc3)ccc12)C1CC1` is 1.22%.
Still for that read-out and setting: the figure for `N#Cc1ccc(Oc2nccc(-c3c(-c4ccc(F)cc4)ncn3C3CCNCC3)n2)cc1` is -3.55%.
The same measure, in the same setting: the figure for `COc1cc(C)c(N(C)C(=O)CN(C)C)cc1Nc1nc(Nc2cccc(F)c2C(N)=O)c2cc[nH]c2n1` is 1.76%.
Turning to `O=C1Nc2ccccc2/C1=C/Nc1ccc(-n2cncn2)cc1`, the inhibition is -1.86%.
The same measure, in the same setting: the figure for `CCN(CC)Cc1ccc(Nc2nccc(-c3cnn4ncccc34)n2)cc1` is -0.45%; for `CN(C)CCOc1ccc(-c2cc(-c3ccc4c(c3)CCC4=NO)c(-c3ccncc3)o2)cc1` it is 0.74%; for `COc1cc2ncn(-c3cc(OCCc4ccccc4)c(C(N)=O)s3)c2cc1OC` it is -0.89%.
Same read-out and setting: the figure for `CN(c1ccc(NC(=O)Nc2c(Cl)cccc2Cl)cc1)c1ccnc(Nc2cccc(CS(C)(=O)=O)c2)n1` is -9.25%; for `NC(=O)c1cc(-c2ccncc2)cc(-c2ccccc2)c1N` it is 1.64%.
On the same count and under the same terms, the value for `NC(=O)c1cc(-c2ccc(F)cc2)cc(-c2ccncc2)c1N` was 1.28%; that for `O=C1Nc2ccc(I)cc2C1=Cc1cc(Br)c(O)c(Br)c1` was 1.56%.
On to `O=C(Nc1n[nH]c2nc(-c3ccco3)ccc12)C1CC1`, for which the inhibition amounted to 1.5%.
Same read-out and setting: the value for `CN1CCN(CCCNc2nc3ccc(Oc4ccc(NC(=O)Nc5cc(C(F)(F)F)ccc5F)cc4)cc3[nH]2)CC1` was 0.86%; that for `COc1ccc2cc(-c3c(-c4ccncc4)nc(-c4ccc(S(C)(=O)=O)cc4C)n3C)ccc2c1` was 0.26%; that for `CN(C)CCCNc1nccc(-c2c(-c3ccc(F)cc3)nn3cc(C(F)(F)F)ccc23)n1` was -0.03%.
Still for that read-out and setting: the figure for `COc1cc2ncn(-c3cc(OCc4cccs4)c(C(N)=O)s3)c2cc1OC` is 0.32%.
Same read-out and setting: the value for `Nc1nccc(-c2c(-c3ccc(F)cc3)ncn2C2CCC(O)CC2)n1` (stereo not drawn) was 4.19%; that for `O=C(Nc1n[nH]c2nc(-c3ccc(O)cc3)c(Br)cc12)C1CC1` was 0.18%; that for `COc1cc(Nc2ncc3c(C)nc(-c4cccc(Oc5ccccc5)c4)n3n2)cc(OC)c1OC` was 0.13%.
Regarding `NS(=O)(=O)c1ccc(Nc2cc(-c3ccc(O)c(F)c3)n[nH]2)cc1`, the inhibition was -1.99%.
Same read-out and setting: the figure for `CNC(=O)c1cncc(/C=C/c2c(C)cccc2C)c1` is -0.51%.
Same read-out and setting: the figure for `Clc1ccc(CNc2nccc(-c3cnn4ncccc34)n2)cc1` is 1.6%.
Same read-out and setting: the figure for `CCS(=O)(=O)c1ccc(OC)c(Nc2ncc(-c3cccc(-c4ccccc4F)c3)o2)c1` is 1.23%.
On to `Cc1nnc(-c2ccc(C)c(-c3ccc(C(=O)NCc4ccc(Cl)cc4)cc3)c2)o1`, for which the inhibition is -1%.
The same measure, in the same setting: the value for `NCc1ccc(-n2c(-c3nonc3N)nc3cnccc32)cc1` was -0.51%; that for `C/C(Nc1ccc(S(N)(=O)=O)cc1)=C1/C(=O)Nc2ccccc21` was 0.6%.
On the same count and under the same terms, the value for `NS(=O)(=O)c1ccc(N/N=C2\C(=O)Nc3ccc(-c4cnco4)cc32)cc1` was -1.05%.

The target in a further assay is T1, Tyrosine-protein kinase Tec (Homo sapiens) (UniProt P42680).
T1 sequence (whole entry): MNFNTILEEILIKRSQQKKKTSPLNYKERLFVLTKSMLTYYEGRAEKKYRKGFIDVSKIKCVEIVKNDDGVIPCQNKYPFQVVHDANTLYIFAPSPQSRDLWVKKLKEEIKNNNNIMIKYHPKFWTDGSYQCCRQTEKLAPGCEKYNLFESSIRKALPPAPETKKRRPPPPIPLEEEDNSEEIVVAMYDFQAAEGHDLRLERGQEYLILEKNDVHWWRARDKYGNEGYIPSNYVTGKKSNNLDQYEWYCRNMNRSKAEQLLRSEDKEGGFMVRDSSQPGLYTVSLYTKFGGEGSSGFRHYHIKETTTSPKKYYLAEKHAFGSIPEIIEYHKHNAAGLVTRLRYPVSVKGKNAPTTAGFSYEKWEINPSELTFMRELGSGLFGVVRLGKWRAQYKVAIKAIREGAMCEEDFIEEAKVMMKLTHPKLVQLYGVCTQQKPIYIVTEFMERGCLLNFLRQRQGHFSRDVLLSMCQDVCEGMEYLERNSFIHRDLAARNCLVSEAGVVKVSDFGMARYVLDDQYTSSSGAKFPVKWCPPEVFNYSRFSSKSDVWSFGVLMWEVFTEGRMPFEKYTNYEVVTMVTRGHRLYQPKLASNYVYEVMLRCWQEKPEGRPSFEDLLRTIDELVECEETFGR
Conditions: at 0.1 µM.
Take `c1ccc(Oc2ccc(Nc3ncc(-c4ccccc4)o3)cc2)cc1`: the inhibition stood at 2.6%.
The same measure, in the same setting: the figure for `COc1cc(Nc2ncc3c(C)nc(-c4cccc(C(F)(F)F)c4)n3n2)cc(OC)c1OC` is 3.55%.
Still for that read-out and setting: the value for `COc1cc2ncn(-c3cc(OCc4ccccc4C(F)(F)F)c(C(C)=O)s3)c2cc1OC` was -0.08%; that for `CCc1nccc2c1nc(-c1nonc1N)n2CC` was 1.47%.
For the molecule `Cc1ccc(NC(=O)c2ccoc2)cc1-c1ccc(C(=O)NCC2CC2)cc1`, the inhibition is 0.28%.
Same read-out and setting: the figure for `NC(=O)c1ccc(Oc2nccc(-c3c(-c4ccc(F)cc4)ncn3C3CCNCC3)n2)cc1` is 8.39%; for `FC(F)(F)c1cccc(Nc2nccc(-c3cnn4nc(-c5ccccc5)ccc34)n2)c1` it is -0.76%; for `O=C(Nc1n[nH]c2cc(-c3ccccc3)ccc12)C1CC1` it is 7.27%.
Same read-out and setting: the value for `N#Cc1ccc(Oc2nccc(-c3c(-c4ccc(F)cc4)ncn3C3CCNCC3)n2)cc1` was 2.34%; that for `COc1cc(C)c(N(C)C(=O)CN(C)C)cc1Nc1nc(Nc2cccc(F)c2C(N)=O)c2cc[nH]c2n1` was -0.85%; that for `O=C1Nc2ccccc2/C1=C/Nc1ccc(-n2cncn2)cc1` was 3.72%.
Same read-out and setting: the value for `CCN(CC)Cc1ccc(Nc2nccc(-c3cnn4ncccc34)n2)cc1` was 0.83%.
Consider `CN(C)CCOc1ccc(-c2cc(-c3ccc4c(c3)CCC4=NO)c(-c3ccncc3)o2)cc1`, for which the inhibition turned out to be 0.39%.
Regarding `COc1cc2ncn(-c3cc(OCCc4ccccc4)c(C(N)=O)s3)c2cc1OC`, the inhibition was 2.52%.
On the same count and under the same terms, the figure for `CN(c1ccc(NC(=O)Nc2c(Cl)cccc2Cl)cc1)c1ccnc(Nc2cccc(CS(C)(=O)=O)c2)n1` is 10.1%.
The same measure, in the same setting: the figure for `NC(=O)c1cc(-c2ccncc2)cc(-c2ccccc2)c1N` is 18.5%.
Same read-out and setting: the value for `NC(=O)c1cc(-c2ccc(F)cc2)cc(-c2ccncc2)c1N` was 2.88%.
As for `O=C1Nc2ccc(I)cc2C1=Cc1cc(Br)c(O)c(Br)c1`, the inhibition worked out at 7.04%.
As to `O=C(Nc1n[nH]c2nc(-c3ccco3)ccc12)C1CC1`, the inhibition stood at 1.47%.
In the case of `CN1CCN(CCCNc2nc3ccc(Oc4ccc(NC(=O)Nc5cc(C(F)(F)F)ccc5F)cc4)cc3[nH]2)CC1`, the inhibition stood at 0.68%.
Still for that read-out and setting: the figure for `COc1ccc2cc(-c3c(-c4ccncc4)nc(-c4ccc(S(C)(=O)=O)cc4C)n3C)ccc2c1` is 4.38%; for `CN(C)CCCNc1nccc(-c2c(-c3ccc(F)cc3)nn3cc(C(F)(F)F)ccc23)n1` it is -0.2%; for `COc1cc2ncn(-c3cc(OCc4cccs4)c(C(N)=O)s3)c2cc1OC` it is -0.38%.
The same measure, in the same setting: the value for `Nc1nccc(-c2c(-c3ccc(F)cc3)ncn2C2CCC(O)CC2)n1` (stereo not drawn) was -0.76%; that for `O=C(Nc1n[nH]c2nc(-c3ccc(O)cc3)c(Br)cc12)C1CC1` was 6.51%; that for `COc1cc(Nc2ncc3c(C)nc(-c4cccc(Oc5ccccc5)c4)n3n2)cc(OC)c1OC` was 2.22%.
On the same count and under the same terms, the figure for `NS(=O)(=O)c1ccc(Nc2cc(-c3ccc(O)c(F)c3)n[nH]2)cc1` is -1.66%; for `CNC(=O)c1cncc(/C=C/c2c(C)cccc2C)c1` it is 5.68%; for `Clc1ccc(CNc2nccc(-c3cnn4ncccc34)n2)cc1` it is 3.07%.
`CCS(=O)(=O)c1ccc(OC)c(Nc2ncc(-c3cccc(-c4ccccc4F)c3)o2)c1`: the inhibition worked out at 2.94%.
Take `Cc1nnc(-c2ccc(C)c(-c3ccc(C(=O)NCc4ccc(Cl)cc4)cc3)c2)o1`: the inhibition came to 0.01%.
Regarding `NCc1ccc(-n2c(-c3nonc3N)nc3cnccc32)cc1`, the inhibition turned out to be 4.69%.
On the same count and under the same terms, the figure for `C/C(Nc1ccc(S(N)(=O)=O)cc1)=C1/C(=O)Nc2ccccc21` is -1.54%; for `NS(=O)(=O)c1ccc(N/N=C2\C(=O)Nc3ccc(-c4cnco4)cc32)cc1` it is -1.76%.
